Experimental findings from PubChem BioAssay (NCATS) are described below.

In test [1] the target is Lysosomal acid glucosylceramidase (Homo sapiens) (UniProt P04062). In words: Glucocerebrosidase-p2 (AID 348; in the data active = potency below about 10 µM; also: potency is read from the fitted curve at half-maximal effect). The conditions noted are these: purified GBA, blue fluorogenic substrate, 40 min. The method in brief: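 Normal human glucocerebrosidase (0.2 nM) with blue fluorogenic substrate (80 uM final) in citrate/phosphate pH 5.9 with 10mM sodium taurocholate, 0.01% tween-20; 40 min RT, NaOH/glycine stop; fluorescence Ex 365/Em 440; AC50 from a titration from 0.6 nM upwards.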
Lysosomal acid glucosylceramidase (Homo sapiens), sequence (P04062 whole entry, looked up): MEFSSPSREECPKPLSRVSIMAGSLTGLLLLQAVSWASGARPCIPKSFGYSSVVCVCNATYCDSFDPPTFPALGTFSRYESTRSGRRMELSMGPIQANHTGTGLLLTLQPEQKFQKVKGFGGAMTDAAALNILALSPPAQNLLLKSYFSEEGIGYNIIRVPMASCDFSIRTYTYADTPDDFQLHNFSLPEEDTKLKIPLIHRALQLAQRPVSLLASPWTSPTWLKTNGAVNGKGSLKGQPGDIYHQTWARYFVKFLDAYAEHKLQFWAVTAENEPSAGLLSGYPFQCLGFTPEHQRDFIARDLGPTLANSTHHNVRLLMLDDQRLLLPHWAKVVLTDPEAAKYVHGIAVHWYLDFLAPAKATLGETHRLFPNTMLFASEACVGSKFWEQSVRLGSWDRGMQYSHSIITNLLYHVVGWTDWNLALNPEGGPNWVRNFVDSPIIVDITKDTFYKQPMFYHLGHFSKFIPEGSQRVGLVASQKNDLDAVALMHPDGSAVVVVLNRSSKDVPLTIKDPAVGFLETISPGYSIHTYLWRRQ

A short description of test [2]: AP1 Signaling Pathway (AID 357; active = well fitted curve in either direction with a large enough effect, not every such curve was filed as active;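 also: ME-180 reporter cells stimulated with EGF at its EC50 level; % is scaled to controls: 0 for no effect and ±100 for the full control effect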). The conditions noted are these: ME-180 AP-1-bla reporter, EGF-induced, beta-lactamase ratio, 5 h; at 7.69 µM (top of the series) unless noted. The method in brief:
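AP-1-bla ME-180 cells, Opti-MEM + 0.5% dialyzed FBS, plated overnight 37 °C. Cpd titration + EC50 EGF, 5 h 37 °C. CCF4 2.5 h RT; ex 405, em 460/530 ratio → %activity, AC50.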

The nature of test [3]: NFAT Signaling Pathway (AID 444; active = well fitted curve in either direction with a large enough effect, not every such curve was filed as active;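 also: carbachol stimulus at about its EC50 of 1 µM final; % is scaled to controls: 0 for no effect and ±100 for the full control effect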). The conditions noted are these: Jurkat NFAT-bla M1, carbachol, beta-lactamase ratio, 5 h; at 7.69 µM (top of the series) unless noted. In a few lines:
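Read-out: CCF4 FRET ratio (460 nm/530 nm) after 1 h RT dye loading, used for %activity and AC50 from titration series. Cells: Jurkat NFAT-β-lactamase/M1 line, treated with compound plus 1 uM carbachol for 5 h, 37 °C.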

A short description of test [4]: Stat Signaling Pathway (AID 446; active = well fitted curve in either direction with a large enough effect, not every such curve was filed as active;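 also: ME-180 cervical cancer cells given 40 pM IL-6 alongside compound; SIE-controlled beta-lactamase reporter measured as 460/530 nm FRET emission ratio; % is scaled to controls: 0 for no effect and ±100 for the full control effect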). To be noted: ME-180 (cervical carcinoma) SIE beta-lactamase reporter, IL-6 stimulated, 5 h; at 7.69 µM (top of the series) unless noted. The method in brief:
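Overnight-plated ME-180 cells bearing a STAT Inducible Element beta-lactamase reporter; 5 h co-exposure to compound and 40 pM IL-6; values normalized to 300 pM IL-6 and 125 nM JAK inhibitor controls.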

Test [5] has as its target Glucocorticoid receptor (Homo sapiens) (UniProt P04150). In words: GR-GFP Redistribution (AID 450;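 active = compounds whose dose series gives a full or clear partial fitted curve of increased nuclear translocation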; also: potency is read from the fitted curve at half-maximal effect). To be noted: U2OS GR-GFP nuclear translocation, laser cytometry, 2 h.
Test [6] shares this target. In words: GR-EFC Redistribution (AID 451; calls by dose curve; also: potency is read from the fitted curve at half-maximal effect). To be noted: CHO-K1 GR-EFC translocation, beta-gal luminescence, 2 h. The method in brief:
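Translocation of GR-ED fusion to nuclear EA restores b-gal, read by luminescence after 1 h room-temperature detection. Engineered CHO-K1 biosensor cells, 1,000/well, exposed 2 h at 37 C to titrations up to 46 uM final.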

The target in test [7] is Mitogen-activated protein kinase 10 (Mus musculus) (UniProt Q61831). Description: JNK3 AlphaScreen Assay (AID 530; active = well fitted curve in either direction with a large enough effect, not every such curve was filed as active;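 also: kinase came from lysate of stimulated human HepG2 cells; signal reports phosphorylation of biotinylated GST-cJun 1-79 at Ser73 with 10 µM ATP; % is scaled to controls: 0 for no effect and ±100 for the full control effect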). To be noted: JNK3 lysate, c-Jun phosphorylation; series mostly up to 57.1 µM. The method in brief:
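qHTS titrations with 15 min compound pre-incubation before adding ATP (10 uM final). Read-out: AlphaScreen of Ser73-phosphorylated biotin-GST-cJun using HepG2 lysate JNK3 activated by IL-1β and TNFα.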

Test [8] concerns the target 3',5'-cyclic-AMP phosphodiesterase 4B (Homo sapiens) (UniProt Q07343). Description: qHTS Assay for Inhibitors of PDE-IV (AID 607; active = well fitted activation curve with a large enough effect in the main read-out, with a control signal flat, not every such curve was filed as active; also: % of control where 0% means no effect). To be noted: HEK293 ACTOne CNG channel cells, membrane potential fluorescence; series mostly up to 22.9 µM. In a few lines: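 Live HEK293 cells with a modified cyclic nucleotide-gated (CNG) channel report intracellular cAMP via membrane-potential dye fluorescence (ex 535/em 590 nm). Endogenous PDE-IV was targeted. Compounds were tested at up to 22.9 uM final; RO 20-1724 100 uM served as control.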

Test [9] addresses Dual specificity protein kinase CLK4 (Homo sapiens) (UniProt Q9HAZ1). In words: qHTS Assay for Inhibitors of CDC-like Kinase 4 (Kinase-Glo Assay) (AID 1770). Also: nearly all actives have a fitted effect of over 65% in size. Also: potency is read from the fitted curve at half-maximal effect. The conditions noted are these: recombinant Clk4, Kinase-Glo ATP depletion luminescence; series mostly up to 66.7 µM. In a few lines:
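Readout: Kinase-Glo luminescence from ATP left after a 4.5 h room-temperature reaction of 25 nM Clk4 with 100 uM RS peptide and 1 uM ATP (final). Buffer: 25 mM Tris pH 7.5, 10 mM MgCl2.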

For test [10] the target is unchanged. In words: qHTS Assay for Inhibitors of CDC-like Kinase 4 (ADP-FP Assay) (AID 1795). Also: nearly all actives have a fitted effect of over 60% in size. Also: potency is read from the fitted curve at half-maximal effect. To be noted: Transcreener ADP fluorescence polarization; series mostly up to 50 µM. In a few lines:
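FP readout: Orange Transcreener ADP2 tracer (4 nM) plus ADP antibody, read after 30 min at room temperature. Kinase step: 6.25 nM Clk4, 100 uM RS peptide, 1 uM ATP, pH 7.5, 1 h.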
In general terms: In qHTS, concentration-response curves come from the screen itself.

Test [11] concerns the target Ubiquitin carboxyl-terminal hydrolase 1 (Homo sapiens) (UniProt O94782). Description: Inhibitors of USP1/UAF1: Pilot qHTS (AID 504865).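 Also: rhodamine fluorescence freed from ubiquitin-rhodamine substrate followed over time; top concentration of the series differs between compounds; % is scaled to controls: 0 for no effect and ±100 for the full control effect; nearly all actives have a fitted effect of over 35% in size.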 The conditions noted are these: purified USP1/UAF1, Ub-rhodamine cleavage fluorescence; series mostly up to 54.9 µM. The method in brief: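 1nM USP1/UAF1 + cpd, 15 min RT; start w/ Ub-Rho 150nM final; kinetic FL 480/540 nm, 6 reads q60 s. Buffer 50mM HEPES pH 7.8, 0.5mM EDTA, 1mM TCEP, 0.01% Tween-20, 0.1 mg/ml BSA.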

The nature of test [12]: Primary qHTS for small molecule stabilizers of the endoplasmic reticulum resident proteome: Secreted ER Calcium Modulated Protein (SERCaMP) assay (AID 1508630). Also: % is scaled to controls: 0 for no effect and ±100 for the full control effect. The conditions noted are these: SH-SY5Y GLuc-SERCaMP (Gaussia luciferase released on ER calcium loss) secretion, thapsigargin, luminescence; series mostly up to 38.4 µM. The method in brief: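 The SH-SY5Y reporter protocol was run at 3 concentrations up to 38.3 uM (primary) or 11 concentrations (follow-up): 16 h compound, 100 nM thapsigargin for 4 h, then extracellular luciferase luminescence.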

Test [13] addresses Cytochrome P450 1A2 (Homo sapiens) (UniProt P05177). In words: p450-cyp1a2 (AID 410; calls by dose curve; also: potency is read from the fitted curve at half-maximal effect). To be noted: recombinant CYP1A2, luciferin-ME demethylation, luminescence; series mostly up to 57 µM. In a few lines: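 O-Demethylation of luciferin 6' methyl ether by human CYP1A2 is monitored as luciferase luminescence. Substrate sits at Km (100uM); enzyme is 20nM. Values are scaled to 57 uM furafylline as maximal inhibition.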

Test [14] concerns the target Cytochrome P450 3A4 (Homo sapiens) (UniProt P08684). Description: qHTS Assay for Inhibitors and Substrates of Cytochrome P450 3A4 (AID 884). Also: potency is read from the fitted curve at half-maximal effect; nearly all actives have a fitted effect of over 50% in size. To be noted: recombinant CYP3A4, Luciferin-PPXE luminescence; series mostly up to 57.1 µM. The method in brief:
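Luminescent readout of luciferin produced by CYP3A4 (20 nM) dealkylation of Luciferin-PPXE, 25 uM (its KM). NADPH-driven reaction ran 60 min at RT after 10 min compound preincubation; data scaled to 57 uM ketoconazole as 100% inhibition.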

Test [15] shares this target. In words: qHTS Assay for Activators of Cytochrome P450 3A4 (AID 885). Also: nearly all actives have a fitted effect of over 65% in size. The conditions noted are these: recombinant CYP3A4, Luciferin-PPXE luminescence, 60 min; series mostly up to 57.1 µM. In a few lines: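 Using 20nM recombinant human CYP3A4 in potassium phosphate (200mM), substrate Luciferin-PPXE at 25uM, luminescent luciferin detection followed a 60-min RT NADPH reaction; data scaled to 57 uM ketoconazole.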

Test [16] addresses Cytochrome P450 2C19 (Homo sapiens) (UniProt P33261). In words: qHTS Assay for Inhibitors and Substrates of Cytochrome P450 2C19 (AID 899). Also: potency is read from the fitted curve at half-maximal effect; nearly all actives have a fitted effect of over 60% in size. To be noted: recombinant CYP2C19, luciferin-H EGE luminescence; series mostly up to 57.1 µM. In a few lines:
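5nM enzyme + 10uM Luciferin-H EGE (=KM), 50mM KPO4; cpd pin-transferred, 10 min 37C; NADPH regen, 60 min 37C; stopped w/ luciferin detection reagent, 20 min; luminescence. Normalized to 57uM ketoconazole (AC100).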

Unmarked numbers belong to inactive results. Results filed as inconclusive are left out. The source made the active and inactive calls. Unless noted, calls follow the shape of the dose curve; as a rule, active = well fitted curve in the direction sought with a large enough effect; inconclusive = small, poorly fitted or top-dose-only effect, or another doubt; inactive = no such curve, though single readings can be large; an effect the other way counts as inactive or inconclusive. Some results are limits rather than exact numbers.

Dual specificity protein kinase CLK4 (Homo sapiens), sequence (Q9HAZ1 whole entry, looked up): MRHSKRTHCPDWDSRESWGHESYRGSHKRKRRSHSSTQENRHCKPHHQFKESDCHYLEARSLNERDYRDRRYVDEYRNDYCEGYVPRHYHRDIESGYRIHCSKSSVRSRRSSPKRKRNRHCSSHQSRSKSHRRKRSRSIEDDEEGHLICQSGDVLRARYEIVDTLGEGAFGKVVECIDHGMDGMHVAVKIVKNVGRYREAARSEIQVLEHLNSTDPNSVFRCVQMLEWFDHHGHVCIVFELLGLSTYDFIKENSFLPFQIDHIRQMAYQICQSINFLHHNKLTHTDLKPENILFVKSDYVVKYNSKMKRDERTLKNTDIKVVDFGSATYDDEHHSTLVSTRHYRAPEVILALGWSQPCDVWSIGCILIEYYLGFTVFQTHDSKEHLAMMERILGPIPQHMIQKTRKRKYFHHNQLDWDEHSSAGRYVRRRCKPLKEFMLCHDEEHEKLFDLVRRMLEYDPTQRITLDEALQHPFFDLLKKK
Cytochrome P450 3A4 (Homo sapiens), sequence (P08684 whole entry, looked up): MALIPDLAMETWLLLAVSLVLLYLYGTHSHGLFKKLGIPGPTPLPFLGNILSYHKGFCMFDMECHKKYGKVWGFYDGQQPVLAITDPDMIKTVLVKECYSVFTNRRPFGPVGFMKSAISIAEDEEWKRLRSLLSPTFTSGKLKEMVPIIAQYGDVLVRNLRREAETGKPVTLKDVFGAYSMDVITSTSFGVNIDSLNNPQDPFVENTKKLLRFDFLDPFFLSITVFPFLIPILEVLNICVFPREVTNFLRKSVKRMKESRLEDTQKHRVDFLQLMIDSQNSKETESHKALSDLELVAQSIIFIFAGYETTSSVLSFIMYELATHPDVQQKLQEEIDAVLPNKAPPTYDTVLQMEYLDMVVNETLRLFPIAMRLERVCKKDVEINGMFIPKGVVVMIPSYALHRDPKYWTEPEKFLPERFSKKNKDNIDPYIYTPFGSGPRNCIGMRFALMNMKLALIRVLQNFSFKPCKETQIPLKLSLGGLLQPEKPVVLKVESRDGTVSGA
Cytochrome P450 1A2 (Homo sapiens), sequence (P05177 whole entry, looked up): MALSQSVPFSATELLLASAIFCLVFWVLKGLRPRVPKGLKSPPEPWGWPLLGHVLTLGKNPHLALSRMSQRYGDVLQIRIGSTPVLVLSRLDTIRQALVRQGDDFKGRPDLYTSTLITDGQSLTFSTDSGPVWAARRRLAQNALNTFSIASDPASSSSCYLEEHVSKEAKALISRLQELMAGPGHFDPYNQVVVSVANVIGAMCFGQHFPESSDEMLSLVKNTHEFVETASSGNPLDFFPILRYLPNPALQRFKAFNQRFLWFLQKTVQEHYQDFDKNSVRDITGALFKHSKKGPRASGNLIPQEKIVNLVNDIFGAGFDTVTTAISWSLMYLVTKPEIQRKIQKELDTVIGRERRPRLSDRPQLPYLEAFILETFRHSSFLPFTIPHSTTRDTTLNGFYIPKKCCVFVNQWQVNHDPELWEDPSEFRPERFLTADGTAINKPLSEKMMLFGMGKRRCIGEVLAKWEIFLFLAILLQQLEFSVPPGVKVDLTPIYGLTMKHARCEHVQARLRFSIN
Glucocorticoid receptor (Homo sapiens), sequence (P04150 whole entry, looked up): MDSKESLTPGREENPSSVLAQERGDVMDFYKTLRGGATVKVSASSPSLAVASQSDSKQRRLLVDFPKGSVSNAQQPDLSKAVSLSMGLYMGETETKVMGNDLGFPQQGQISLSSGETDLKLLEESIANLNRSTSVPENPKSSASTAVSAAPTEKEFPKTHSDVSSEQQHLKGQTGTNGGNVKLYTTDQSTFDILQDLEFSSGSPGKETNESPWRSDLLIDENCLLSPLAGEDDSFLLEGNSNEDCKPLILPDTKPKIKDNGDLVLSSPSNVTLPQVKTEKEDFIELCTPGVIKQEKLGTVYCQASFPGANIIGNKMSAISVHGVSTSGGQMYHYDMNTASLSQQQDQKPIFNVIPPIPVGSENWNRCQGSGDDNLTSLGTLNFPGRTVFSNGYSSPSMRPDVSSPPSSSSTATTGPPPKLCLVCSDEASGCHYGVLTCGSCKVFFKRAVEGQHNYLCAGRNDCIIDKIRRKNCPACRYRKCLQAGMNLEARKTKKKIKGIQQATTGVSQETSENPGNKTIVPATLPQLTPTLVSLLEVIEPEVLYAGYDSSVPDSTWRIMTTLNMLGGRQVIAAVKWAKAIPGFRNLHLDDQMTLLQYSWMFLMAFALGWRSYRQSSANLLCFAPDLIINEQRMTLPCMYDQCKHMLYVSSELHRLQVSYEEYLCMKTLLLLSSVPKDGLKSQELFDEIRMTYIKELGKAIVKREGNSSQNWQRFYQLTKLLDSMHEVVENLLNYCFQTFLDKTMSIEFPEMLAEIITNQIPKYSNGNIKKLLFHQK
Ubiquitin carboxyl-terminal hydrolase 1 (Homo sapiens), sequence (O94782 whole entry, looked up): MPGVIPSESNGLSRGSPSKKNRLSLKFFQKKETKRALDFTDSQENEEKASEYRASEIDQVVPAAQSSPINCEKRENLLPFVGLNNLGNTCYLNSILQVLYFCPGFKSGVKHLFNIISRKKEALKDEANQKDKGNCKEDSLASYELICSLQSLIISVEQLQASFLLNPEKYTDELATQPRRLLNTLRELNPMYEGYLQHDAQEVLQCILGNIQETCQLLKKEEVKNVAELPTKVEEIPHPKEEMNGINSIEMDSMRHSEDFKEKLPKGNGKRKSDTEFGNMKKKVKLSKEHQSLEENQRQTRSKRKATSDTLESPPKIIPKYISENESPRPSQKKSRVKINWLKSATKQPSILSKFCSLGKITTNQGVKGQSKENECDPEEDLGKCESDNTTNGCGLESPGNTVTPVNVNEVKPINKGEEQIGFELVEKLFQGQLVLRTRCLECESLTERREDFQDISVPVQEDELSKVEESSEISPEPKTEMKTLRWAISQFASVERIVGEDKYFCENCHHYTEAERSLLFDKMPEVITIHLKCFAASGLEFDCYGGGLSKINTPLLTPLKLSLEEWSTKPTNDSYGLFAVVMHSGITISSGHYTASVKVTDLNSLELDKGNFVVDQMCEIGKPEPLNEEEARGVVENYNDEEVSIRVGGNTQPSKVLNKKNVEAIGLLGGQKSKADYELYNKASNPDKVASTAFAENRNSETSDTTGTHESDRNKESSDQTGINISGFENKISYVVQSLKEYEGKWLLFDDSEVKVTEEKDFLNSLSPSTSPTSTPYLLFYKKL
3',5'-cyclic-AMP phosphodiesterase 4B (Homo sapiens), sequence (Q07343 whole entry, looked up): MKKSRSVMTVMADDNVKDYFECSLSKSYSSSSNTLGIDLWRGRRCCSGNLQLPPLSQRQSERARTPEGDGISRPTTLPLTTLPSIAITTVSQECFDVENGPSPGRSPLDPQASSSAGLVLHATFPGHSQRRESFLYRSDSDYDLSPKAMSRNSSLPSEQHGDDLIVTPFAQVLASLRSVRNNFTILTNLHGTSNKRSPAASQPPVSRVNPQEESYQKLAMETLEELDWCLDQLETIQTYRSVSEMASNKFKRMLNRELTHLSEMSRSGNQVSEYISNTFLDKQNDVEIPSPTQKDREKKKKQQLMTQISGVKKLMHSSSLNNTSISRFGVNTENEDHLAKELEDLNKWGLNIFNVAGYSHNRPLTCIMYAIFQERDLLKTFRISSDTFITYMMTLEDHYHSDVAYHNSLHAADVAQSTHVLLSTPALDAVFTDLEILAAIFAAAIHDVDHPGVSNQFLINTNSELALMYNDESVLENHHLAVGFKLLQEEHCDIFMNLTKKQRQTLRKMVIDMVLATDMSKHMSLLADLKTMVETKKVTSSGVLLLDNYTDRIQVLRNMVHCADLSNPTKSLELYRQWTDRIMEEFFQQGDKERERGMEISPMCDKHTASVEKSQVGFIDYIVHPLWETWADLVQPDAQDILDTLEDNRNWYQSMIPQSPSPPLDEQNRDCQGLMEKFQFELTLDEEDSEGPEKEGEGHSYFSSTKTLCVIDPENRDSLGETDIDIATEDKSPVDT
Cytochrome P450 2C19 (Homo sapiens), sequence (P33261 whole entry, looked up): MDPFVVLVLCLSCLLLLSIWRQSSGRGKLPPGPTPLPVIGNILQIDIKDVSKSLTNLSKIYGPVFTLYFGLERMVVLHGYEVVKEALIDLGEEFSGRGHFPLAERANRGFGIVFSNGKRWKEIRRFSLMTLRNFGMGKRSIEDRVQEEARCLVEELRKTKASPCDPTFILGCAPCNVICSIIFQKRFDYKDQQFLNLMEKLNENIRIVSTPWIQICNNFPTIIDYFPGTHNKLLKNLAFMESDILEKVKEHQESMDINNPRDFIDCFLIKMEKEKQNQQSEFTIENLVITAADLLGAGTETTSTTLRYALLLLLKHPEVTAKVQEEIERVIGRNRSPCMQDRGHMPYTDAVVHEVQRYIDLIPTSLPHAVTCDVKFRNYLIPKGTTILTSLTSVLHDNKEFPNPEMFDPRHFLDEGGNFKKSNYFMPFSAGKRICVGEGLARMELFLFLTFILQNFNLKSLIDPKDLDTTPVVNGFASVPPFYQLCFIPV

Take `Cc1cnc(CNc2nc(-c3cccc(NS(C)(=O)=O)c3)nc3ccccc23)cn1`: the figures for the Potency in test [1], in [5] and in [6] were greater than 11.4 µM, greater than 46 µM and greater than 46 µM, respectively. Besides, the activity change, negative = inhibition in test [2] is -28.3%; in test [3], 19.4%. For the same compound, the activity, negative = inhibition in [4] is -4.54%. Besides, the Potency entry in [7], in test [8], in test [9], in [10] and in test [11] was “inactive” throughout. Besides, the result in test [12] was inactive.
Regarding `COc1cccc(Nc2ncc3nc(-c4cccs4)c(=O)n(CCC#N)c3n2)c1`, the Potency was greater than 11.4 µM in test [1], 2.51 µM (active) in test [13], greater than 46 µM in test [6] and 6.31 µM (active) in test [14]. In addition, the activity change, negative = inhibition in [2] was -26.3%. Besides, the Potency result in test [7], in test [8], in test [15], in test [9], in test [10] and in [11] was “inactive” in each case. The outcome in test [12] was inactive.
Regarding `COCCNc1nc(-c2cccc(NS(C)(=O)=O)c2)nc2ccccc12`, the Potency is greater than 11.4 µM in [1]; 3.16 µM (active) in [13]; greater than 46 µM in test [5]; greater than 46 µM in [6]; 11.2 µM (active) in test [9]; 14.1 µM (active) in [10]. The activity change, negative = inhibition was -25.4% in test [2] and 22.3% in [3]. In addition, in [4], the activity, negative = inhibition was -10.1%. Besides, the Potency entry in [7] and in [15] was “inactive” each time. For the same compound, the outcome in test [12] was inactive.
Take `COc1ccc2[nH]cc(CCNc3ccnc(-c4ccccc4C(F)(F)F)n3)c2c1`: the Potency in test [1] is greater than 11.4 µM; in test [13], 3.98 µM (active); in test [5], greater than 46 µM; in test [6] it was greater than 46 µM; in test [14], 2 µM (active). Besides, the activity change, negative = inhibition was -10.2% in [2] and -1.93% in test [3]. In test [4], the activity, negative = inhibition is -14.8%. Further, the Potency entry in [7], in test [8], in [15], in test [9] and in test [10] was “inactive” each time. Besides, in test [12], the outcome was inactive.
For `Cc1noc(C)c1-c1nc(N(C)Cc2ccco2)c2ccccc2n1`, the Potency is greater than 11.4 µM in test [1], greater than 46 µM in test [5], greater than 46 µM in test [6] and 28.2 µM (active) in test [9]. Also, in [2], the activity change, negative = inhibition was -1.42%. Moreover, the activity, negative = inhibition in [4] was -25.7%. In addition, the Potency result in [8], in test [10] and in test [11] was “inactive” in each case. Further, the result in test [12] was inactive.
Turning to `c1ccc(CNc2ncncc2-c2ccc3c(c2)OCO3)cc1`, the Potency in [1] was greater than 11.4 µM; in test [13], 0.126 µM (active); in test [5], greater than 46 µM; in test [6] it was greater than 46 µM; in [14], 0.501 µM (active); in [16], 501 nM (active). The Potency is 6.31 µM (active) in [9] and 2.51 µM (active) in [10]. The activity change, negative = inhibition was -23.4% in [2] and 7.28% in test [3]. In addition, the activity, negative = inhibition in test [4] was -0.121%. For the same compound, the Potency entry in test [7], in test [15] and in test [11] was “inactive” in each case. Further, the result in test [12] was inactive.
